Source: PubChem
A selection: hits, their analogues and other compounds. The true share with any hit is near 2.2%.
Efflux pump inh: inhibitors of Candida antifungal efflux pumps expressed in yeast. inhibition, % at 10 µM. S. cerevisiae Candida pump triplex, Nile Red efflux. 0.44% of 330,000 active. AID 485275;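 active = plate passing quality check with inhibition over a set limit, or well fluorescence over plate mean plus 4 SD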;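 also: Nile Red retained in pooled yeast measured as flow cytometry median fluorescence; 0% = buffer negative control and 100% = Enniatin B positive control; higher means more Nile Red kept so more efflux inhibition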
SUMO Mot1 rescue: inhibitors of SUMOylation pathway: yeast Mot1-301 growth rescue; S. cerevisiae Mot1-301 growth rescue, ATP luminescence, 38.5C; percent above DMSO median, 100 means doubled; 1% of 320,000 active; growth rescue, % at 18.8 µM;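 active = every valid replicate shows activation above 250% relative to neutral control wells; inactive = the rest, any valid replicate at or below 250%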;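 also: OY570 slx delta 5 strain wells were the positive control but not used for scaling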
SKN-1 block: blocks SKN-1 activity in C. elegans; 0.49% of 360,000 active; inhibition, % at 21.8 µM; C. elegans VP596 Pgst-4::GFP/RFP ratio, acrylamide-induced, 24 h;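 active = interference check ratio from 0.5 to 1.5 plus GFP to RFP signal ratio inhibition reaching or exceeding a fixed threshold, cut at about 30% in these data, passing the limit was not always enough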
sPLA2-III inh: Blocks human group III sPLA2 activity; Q9NZ20; QFRET BODIPY PC-A2 liposome hydrolysis, fluorescence; inhibition, % at 12.2 µM; 0.56% of 370,000 active; AID 743126;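 active = inhibition above mean plus 3 SD of compounds lying within the high and low control bounds, cut at about 19% in these data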;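 also: 0% = median of test compound wells and 100% = no enzyme DMSO wells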
Target sequence (Q9NZ20 whole entry, looked up): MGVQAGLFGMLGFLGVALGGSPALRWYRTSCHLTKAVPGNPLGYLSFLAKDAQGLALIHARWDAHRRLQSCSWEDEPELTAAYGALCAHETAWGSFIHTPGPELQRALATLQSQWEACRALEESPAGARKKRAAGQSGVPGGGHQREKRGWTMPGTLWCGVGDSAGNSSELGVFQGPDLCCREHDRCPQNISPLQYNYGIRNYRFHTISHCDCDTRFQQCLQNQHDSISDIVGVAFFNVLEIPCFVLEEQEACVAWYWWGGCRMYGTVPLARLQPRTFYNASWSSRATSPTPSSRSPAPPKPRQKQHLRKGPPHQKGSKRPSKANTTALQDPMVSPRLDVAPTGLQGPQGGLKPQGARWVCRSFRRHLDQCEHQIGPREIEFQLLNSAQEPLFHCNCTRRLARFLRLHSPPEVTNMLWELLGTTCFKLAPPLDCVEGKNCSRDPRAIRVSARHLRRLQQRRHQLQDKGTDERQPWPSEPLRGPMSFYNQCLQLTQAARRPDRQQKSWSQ
Mot1 SUMO dose: inhibits SUMO pathway, affecting Mot1-301 yeast growth; 2,300 tested, under 10 active; growth activity, percent, % at 42 µM; S. cerevisiae Mot1-301 galactose growth, ATP luminescence, 24 h; -100 = growth of slx-deleted rescue strain; shares compounds with SUMO Mot1 rescue;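 active = Signal drops as the depositor expects, and the fitted half-maximal dose is no more than ten times the top valid tested dose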;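 also: more negative values mean stronger growth rescue toward the control strain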
The depositor's hits bear a star; · = no result given; + = active, no number; [ ] = another dose, or the depositor's remark.

SMILES	Efflux pump inh	SUMO Mot1 rescue	SKN-1 block	sPLA2-III inh	Mot1 SUMO dose
CCC(C(=O)N1CCOCC1)n1nc(C)c2c(C)n(-c3ccccc3)nc2c1=O (centres undefined)	0.0	114.5	4.1	9.6	·
COc1ccc(CCNC(=O)C2CC3Cn4c(nc5ccccc54)C3N2c2ccccc2)cc1 (centres undefined)	-0.1	6.9	1.3	5.3	·
CCC(c1nnc(SCC(=O)Nc2c(F)cccc2F)n1Cc1ccccc1)N(C)C (centres undefined)	0.0	-2.2	1.8	-0.8	·
CC(NC(=O)COc1ccc(S(=O)(=O)N2CCCC2)cc1)c1ccccc1 (centres undefined)	-0.1	-6.4	4.1	2.0	·
Cc1cc(C)n(-c2ccc(C(=O)NC(C)C)cc2)n1	0.1	6.2	-3.6	·	·
O=C(NCc1ccco1)C1CC(=O)N(c2ccc(Cl)cc2)C1 (centres undefined)	-0.1	648.3*	2.7	-0.5	-0.5
CCOC(=O)c1ccc(NC(=O)CSc2nc(=O)n(CCN3CCOCC3)c3c2CCC3)cc1	-0.1	10.7	3.1	-10.1	·
CSc1ccc(CN2CCN(S(=O)(=O)Cc3ccccc3)CC2)cc1	0.8	379.4*	1.0	1.1	-0.8
Cc1n[nH]c(=O)nc1NCc1ccc(Cl)cc1	0.1	627.4*	-21.4	0.2	0.0
CS(=O)(=O)c1ccc(Cl)c(C(=O)O)c1	0.0	607.9*	0.9	7.3	-0.3
Cc1nc(N)c(Cc2ccccc2F)c(N)n1	0.0	433.4*	6.6	-3.8	1.5
O=C1NC[C@@H](CCCCN2C[C@H](Cc3ccc(O)cc3)N(CC3CCCCC3)C(=O)C2=O)N(CCC2CCCCC2)C1=O	·	·	3.2	-21.5	·
Cc1cccc(N=C2C(=O)Nc3c(Cl)cccc32)c1	0.0	561.9*	5.9	-0.4	0.5
O=C(O)/C=C/c1cccnc1	0.0	399.5*	0.4	15.6	-0.1
Nc1c(NC=O)c(=O)n(Cc2ccccc2)c(=O)n1Cc1ccccc1	-0.1	2.6	-9.1	-2.6	·
O=C(Nc1ccc2c(c1)oc1ccc(S(=O)(=O)N3CCCC3)cc12)C1CC1	0.1	2.4	-10.2	-33.6	·
O=C1Nc2c(Cl)cc(Cl)cc2C1=O	·	·	5.6	8.0	·
COc1cc(C)ccc1OCCCOc1ccccc1Br	-0.1	+	-10.2	-1.6	0.3
COC(=O)C1CN(C(=O)C(C)Oc2ccc(F)cc2)c2ccccc2O1 (centres undefined)	0.1	748.4*	2.6	3.4	0.4
COc1ccc(C(=O)Nc2c(N)nc(SCC(=O)c3ccccc3)[nH]c2=O)cc1	0.0	145.3	-2.1	-17.1	·
COc1ccc(/C=C2/SC(=O)N(NS(=O)(=O)c3ccccc3)C2=S)cc1OC	-0.4	375.3*	11.7	-22.7	-1.6
O=C(OCc1ccccc1)N1CCCCC1c1c(Cl)cccc1Br (centres undefined)	·	·	13.7	-3.8	·
CCCN(CC1CC1)C(=O)COc1ccccc1C(=O)NCc1ccccc1	-0.1	801.6*	-28.2	-7.4	0.7
CCOC(=O)[C@@H]1c2[nH]c3ccccc3c2C[C@@]2(C(=O)OC)C=CCN12	·	·	·	14.5	·
CN(C)c1ccc(/C=C(\NC(=O)c2ccccc2)C(=O)NCc2cccnc2)cc1	0.0	16.8	9.1	1.3	·
SMILES	Efflux pump inh	SUMO Mot1 rescue	SKN-1 block	sPLA2-III inh	Mot1 SUMO dose
O=C(NC1CCCCC1)c1n[nH]c2c1CCCCC2	0.1	363.7*	5.1	-3.7	-1.7
CCCC(C(=O)NC(C)(C)C)N(CCN1CCOCC1)C(=O)CNS(=O)(=O)c1ccccc1 (centres undefined)	0.2	-14.1	-0.4	7.0	·
Cc1ccccc1-c1nnc(SCc2ccc(F)cc2)o1	0.1	+	-4.8	-5.2	-1.0
CCN=C1NC(c2ccc(F)cc2)C(C(=O)OC)=C(C)N1Cc1ccccc1C(F)(F)F (centres undefined)	·	·	·	-5.7	·
CCCC(O)(c1ccc(OC)cc1)C(CN1CCOCC1)c1ccc(Cl)cc1 (centres undefined)	-0.1	89.5	-5.9	-8.0	·
Cc1c(/C=C/C(=O)c2ccccc2)cnn1C	0.0	-9.4	-24.4	2.2	·
C/C(CC(=O)NCc1ccco1)=N\NC(=O)Cc1ccc(-c2ccccc2)cc1	0.1	-19.3	-0.6	-0.6	·
CCCNc1nc2ccccc2c(=O)[nH]1	0.1	542.9*	-2.1	7.4	-0.3
O=S(=O)(Nc1cccc2cn[nH]c12)c1ccc(F)cc1	0.1	790.1*	7.8	-11.2	0.9
CCc1ccccc1N(CC(=O)NC1CCCC1)C(=O)CNC(=O)c1cccs1	0.0	-16.3	-1.5	-3.9	·
Cc1cc(C)c2c(=O)[nH]cnc2n1	0.0	997.5*	4.3	-2.5	0.0
Cc1ccc2c(C)c(C(=O)N(C)C(C)c3ccon3)oc2c1C (centres undefined)	0.0	-6.5	3.0	-0.1	·
CC(=O)C(C(c1ccccc1)c1c[nH]c2ccccc12)[N+](=O)[O-] (centres undefined)	-0.5	402.1*	6.5	-76.0	-0.8
CCOC(=O)N1CCN(c2cc3[nH]c(=S)[nH]c3cc2F)CC1	-0.2	399.7*	4.8	-2.9	0.3
O=C(/C=C/N1CCOCC1)c1coc2ccccc12	-0.1	424.8*	-19.3	-3.0	-0.7
CC(=O)N1CCc2cc(S(=O)(=O)CCC(=O)N3CCN(C(=O)c4ccco4)CC3)ccc21	0.0	436.3*	17.6	·	0.1
Cc1cc(C(F)(F)F)c(C#N)c(=O)[nH]1	-0.1	+	5.0	2.9	0.3
COc1ccc(C2=NOC(C(=O)Nc3ccc4c(c3)OCCO4)C2)c(OC)c1 (centres undefined)	-0.1	-11.6	-4.4	-3.1	·
COCCN1Cc2cccc(C(=O)Nc3cccc(-c4nc5ccccc5[nH]4)c3)c2C1=O	0.1	13.4	7.8	-9.0	·
c1ccc(N2CCN(C3CCSC3)CC2)cc1 (centres undefined)	-0.2	817.3*	12.7	3.6	0.5
COc1ccc(C(=O)N=c2sccn2C)cc1	0.2	-5.4	15.8	4.5	·
Cc1cc2c(cc1C)-c1nnc(-c3ccc4ccccc4n3)n1C(C)(C)C2	0.2	643.8*	·	·	0.2
CCCCc1n[nH]c(=S)n1Cc1ccc(C)cc1	0.4	+	-0.1	16.9	0.7
Cc1ccc2c(c1)N(CC(=O)NCC1CCCO1)C(=O)C(C)O2 (centres undefined)	-0.2	521.8*	15.3	3.1	0.3
